Source: PMC4336329 (PLoS ONE, 2015)
About 14,000 (4.5%) of roughly 310,000 compounds showed an effect of 50% or more. The effect is printed as a negative number. Many of the other results were omitted from the sample, so strong results are more common in it than they were.

target: human ether-à-go-go-related gene (hERG) potassium channel (human, UniProt Q12809); assay: primary screen, population patch clamp on CHO cells stably expressing hERG; higher = less effect of the substance
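Note: peak tail current of the secondary pulse compared with the same well before compound.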

Sequence of human ether-à-go-go-related gene (hERG) potassium channel (Q12809 whole entry, looked up): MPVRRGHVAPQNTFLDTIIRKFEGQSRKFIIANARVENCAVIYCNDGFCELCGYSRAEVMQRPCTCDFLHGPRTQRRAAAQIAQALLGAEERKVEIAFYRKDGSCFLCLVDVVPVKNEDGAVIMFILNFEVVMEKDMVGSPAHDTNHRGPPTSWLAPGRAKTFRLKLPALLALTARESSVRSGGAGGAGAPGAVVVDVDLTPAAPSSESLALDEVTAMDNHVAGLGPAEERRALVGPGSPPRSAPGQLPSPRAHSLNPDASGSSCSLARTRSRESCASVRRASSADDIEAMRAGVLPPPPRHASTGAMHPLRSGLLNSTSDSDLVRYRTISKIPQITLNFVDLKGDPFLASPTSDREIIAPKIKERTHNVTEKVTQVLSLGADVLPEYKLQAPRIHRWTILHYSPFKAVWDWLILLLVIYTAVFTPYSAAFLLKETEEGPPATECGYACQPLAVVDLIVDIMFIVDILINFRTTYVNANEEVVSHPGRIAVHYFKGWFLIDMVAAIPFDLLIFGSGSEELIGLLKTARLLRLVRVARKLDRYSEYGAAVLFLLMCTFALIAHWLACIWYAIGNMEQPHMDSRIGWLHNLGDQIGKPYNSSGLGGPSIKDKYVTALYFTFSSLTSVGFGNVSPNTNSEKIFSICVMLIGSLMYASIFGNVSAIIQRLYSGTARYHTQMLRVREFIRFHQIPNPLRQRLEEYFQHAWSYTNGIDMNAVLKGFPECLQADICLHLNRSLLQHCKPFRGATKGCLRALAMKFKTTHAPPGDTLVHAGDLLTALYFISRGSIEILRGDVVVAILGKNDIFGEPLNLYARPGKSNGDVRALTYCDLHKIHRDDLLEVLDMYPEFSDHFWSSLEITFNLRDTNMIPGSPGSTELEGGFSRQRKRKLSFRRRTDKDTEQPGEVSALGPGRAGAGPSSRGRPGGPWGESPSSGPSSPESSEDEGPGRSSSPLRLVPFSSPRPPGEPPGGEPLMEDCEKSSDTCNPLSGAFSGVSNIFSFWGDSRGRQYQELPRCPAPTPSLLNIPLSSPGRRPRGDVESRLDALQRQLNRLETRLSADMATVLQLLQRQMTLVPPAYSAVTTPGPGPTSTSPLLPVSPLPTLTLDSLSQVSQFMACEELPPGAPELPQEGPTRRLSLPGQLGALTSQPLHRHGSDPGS

SMILES	hERG current change (%, negative = inhibition) at 10uM
CCOc1ccc(CCNC(=O)CS(=O)Cc2nc(-c3ccccc3Cl)oc2C)cc1OCC (centres unmarked)	-10.7%
Cc1cc(NC(=O)Cn2nnc3sc4c(c3c2=O)CCCC4)no1	9.97%
N#Cc1c(N)n(-c2ccc(O)cc2)c2nc3ccccc3nc12	8.96%
CCOc1ccc2nc(NC(=O)c3cnccn3)sc2c1	2.76%
CCCCCCc1cc2cc(C(=O)NCc3ccccc3)c(=N)oc2cc1O	5.76%
Clc1ccc(-c2cn(-c3ccc(Cl)cc3)c3[n+]2CCCCC3)cc1.[Br-]	-52.7%
CCN1CCN(CCC(=O)Nc2cccc(C)c2)CC1.Cl	0.741%
CC1CN(c2oc(COc3ccc(Cl)cc3Cl)nc2C#N)CC(C)O1 (centres unmarked)	-13.6%
CCOc1cc(N2CCOCC2)c(OCC)cc1NC(=O)CN1C(=O)NC(CC(C)C)C1=O (centres unmarked)	-70.4%
Cc1cc(N2CCN(c3ccccc3)CC2)n2ncnc2n1	-31.2%
CC(=NCCCn1ccnc1)c1c(C)[nH]n(-c2ccc([N+](=O)[O-])cc2)c1=O	-69.3%
CCOC(=O)C1CCCN(C(=O)/C=C/c2ccc([N+](=O)[O-])cc2)C1 (centres unmarked)	-64.8%
CCOCCCNC(=O)C1CCN(c2cc(C)nc3c(-c4ccc(OC)c(OC)c4)c(C)nn23)CC1	-7.5%
O=C(CC1(O)C(=O)Nc2ccccc21)c1ccc(-n2cccc2)cc1 (centres unmarked)	2.85%
O=C(NCCc1ccccc1F)C1CCC(=O)N(Cc2ccc(Cl)cc2)C1 (centres unmarked)	-32.5%
CCOc1cccc2sc(N(CCCN(C)C)C(=O)c3ccc(C(=O)c4ccccc4)cc3)nc12.Cl	-72.1%
Cc1ccc(-n2nnc3ccccc3c2=O)cc1C	-2.63%
O=C(CNS(=O)(=O)c1ccccc1)OCC(=O)c1ccc([N+](=O)[O-])cc1	-3.22%
O=C(CN1C(=O)CC(c2ccco2)Sc2ccccc21)NCc1ccc2c(c1)OCO2 (centres unmarked)	-37.1%
CC(=O)NS(=O)(=O)c1cccnc1Nc1ccc(Cl)c(Cl)c1	16.1%
COc1ccc(N2CCN(C(=O)CSc3nc4ccccc4c(=O)[nH]3)CC2)cc1	-10.7%
O=C(NC1CC1)C1=C[C@H](c2ccc(C(F)(F)F)cc2)C[C@H](OCc2ccc(CO)cc2)O1	-42.7%

SMILES	hERG current change (%, negative = inhibition) at 10uM
C=CCc1ccc(OCCCCNC2CCCC2)c(OC)c1.O=C(O)C(=O)O	-39.9%
C[N+]1(CC(=O)OCCCC2CCCCC2)CCCC1.[I-]	-8.31%
Cc1ccc(S(=O)(=O)N(CC(=O)N2CCCC2)C2CCCCC2)cc1	-37.7%
COc1ccc(CC(=O)NCc2cccs2)cc1OC	2.71%
COc1ccc(-c2ccc(OC)cc2)cc1	7.51%
Cc1ccc(C2CN(C)CC2C(=O)c2ccc(F)cc2)cc1 (centres unmarked)	-53.2%
CCN(CC(=O)NCc1ccc(Cl)cc1)C(=O)/C=C/c1ccc(C#N)cc1	-62%
Cc1sc2nc(C3CC3)nc(N3CCN(S(=O)(=O)c4ccc(F)cc4)CC3)c2c1C	-0.18%
O=C(O)c1ccc2c(c1Sc1ccccc1)C(=O)c1ccccc1C2=O	-4.82%
O=C(CCCNC(=O)/C(=C\c1ccccc1F)NC(=O)c1ccccc1)OCc1ccccc1	-9.13%
CCN1CCc2c(sc(NC(=O)c3ccc(C(=O)c4ccccc4)cc3)c2C(N)=O)C1.Cl	-55.4%
CCOc1ccc(NC(=O)CN(C)C(=O)c2cc(C)nc3ccccc23)cc1OCC	-16.2%
CCN(CC)CC(=O)c1c[nH]c2ccc(OC)cc12	-22.9%
O=C(CN(C(=O)C1CSC(=O)C1)c1cccc(F)c1)NCc1ccc2c(c1)OCO2 (centres unmarked)	-14.7%
Cc1cccc(Nc2nnc(SCC(=O)NCc3cccs3)s2)c1	21.9%
O=C(Nc1ccccc1C(=O)Nc1ccc(Br)cn1)c1cccc([N+](=O)[O-])c1	16.6%
Cc1cccc(CC(=O)N2CCN=C2SCc2ccc([N+](=O)[O-])cc2)c1	-11.8%
CCOc1cc(C(=O)N/N=C/c2ccoc2)cc(OCC)c1OCC	5.67%
COc1cccc(/C=C2/Oc3ccccc3N(CC(=O)NCC3CCCO3)C2=O)c1 (centres unmarked)	14%
CCCCOc1ccc(C(=O)N(CC)CC(=O)NCc2cccs2)cc1	-19.1%
COc1ccc(-n2c(=S)[nH]c3ccccc32)cc1	1.28%
CC(C(=O)Nc1ccccc1-c1ccccc1)N1CCN(Cc2ccccc2)CC1 (centres unmarked)	-72.2%

SMILES	hERG current change (%, negative = inhibition) at 10uM
O=C(CCC(=O)N1CCOc2ccccc21)NC1CCN(Cc2ccccc2)CC1	-51%
O=C(NC(Cc1ccccc1)c1ccc2c(c1)OCCCO2)c1ccc(F)cc1 (centres unmarked)	8.05%
O=C(Nc1ccc(C(=O)O)cc1)/C(=C\c1ccc2c(c1)OCO2)NC(=O)c1ccccc1	22%
Cl.c1ccc(-c2ccccc2OCCOCCN2CCc3ccccc3C2)cc1	-28.7%
COc1ccc(NC(C)=O)cc1NC(=O)c1ccc(Cl)cc1	-18.2%
Cc1nn(C)c(Cl)c1CN1CCC(CO)(CCOc2ccccc2)CC1	-54.7%
O=C(OCCCN=C1NS(=O)(=O)c2ccccc21)C1CC(=O)N(c2ccc(Cl)cc2)C1 (centres unmarked)	-58.7%
CC[n+]1c(/C=C(/C)SC)sc2ccccc21.COS(=O)(=O)[O-]	5.99%
Cc1cc(NC(=O)CSc2ccc3nnc(-c4ccccn4)n3n2)no1	-6.72%
CCCN(CCC)C(=O)c1oc2ccccc2c1NC(=O)Cc1cccc(OC)c1	4.67%
Cc1cc(Br)c2nc3c(c(C(=O)O)c2c1)CCCCC3	4.41%
COc1cccc(CNC(=O)CSc2nc3c(oc4ccccc43)c(=O)n2CC2CCCO2)c1 (centres unmarked)	-36.4%
CCc1c(C)nc2ncnn2c1Nc1ccc(C)c(C)c1	-17.6%
O=C(NCc1ccccn1)/C(=C/c1ccco1)NC(=O)c1ccccc1	-10%
CCOC(=O)C1(Cc2ccc(Cl)cc2)CCN(C(=O)c2ccoc2)CC1	-49.4%
CCCCCCNC(=O)N[C@@H](C(=O)NCCC[C@H]1CN2C(=NC[C@@H]2Cc2ccccc2)N1CCc1cccc(OC)c1)C(C)C	-18.7%
COc1cc(O)c(C(CCN2CCCC2)c2ccc(N(C)C)cc2)c(OC)c1 (centres unmarked)	-10%
CCCOc1ccc(C(O)(CCN2CCCCC2)c2ccccc2OC)cc1.Cl (centres unmarked)	-29.9%
O=C(CCCn1c(=S)[nH]c2ccccc2c1=O)N1CCCCC1	-10.4%
CN(Cc1ccccn1)Cc1cn(Cc2ccccc2)nc1-c1ccc2c(c1)OCO2	-20.6%
Cc1nc2cc(-c3ccccc3)nn2c(C)c1CCC(=O)NC(C)c1ccc2c(c1)OCCO2 (centres unmarked)	-50.8%
CCOc1ccc2[nH]c(=O)c(C(c3nnnn3C3CCCCC3)N3CCN(CC)CC3)cc2c1 (centres unmarked)	-40.3%

SMILES	hERG current change (%, negative = inhibition) at 10uM
COc1ccccc1-n1c(O)c(C=NCCN2CCNCC2)c(=O)[nH]c1=O	14.4%
COc1ccc(NC(=S)N(CCCN2CCC(C)CC2)Cc2cccs2)cc1	-68.2%
O=C(CCC(=O)c1ccc(Oc2ccccc2)cc1)Nc1ccc(Cl)cc1Cl	5.46%
Cc1cc2nc(-c3ccco3)cc(C(F)(F)F)n2n1	-5.82%
COc1cc2cc(CCCOC(=O)c3cccc(Br)c3)oc(=O)c2cc1OC	-2.2%
O=C(COC(=O)CC1CC2CCC1C2)Nc1ccc(F)cc1 (centres unmarked)	-22.4%
COC(=O)C(C#N)c1nc2ccccc2nc1N1CCCC1 (centres unmarked)	-0.357%
CCOc1ccc(Cc2nnc(N)s2)cc1OCC	-6.21%
CCOc1ccc(C(=O)N2CCN(c3cnn(-c4ccccc4)c(=O)c3Cl)CC2)cc1	-77.8%
COCCN1C(=O)C(=O)/C(=C(/O)c2ccc(S(=O)(=O)N3CCCCC3)cc2)C1c1ccc(OC)c(OC)c1 (centres unmarked)	8.21%
COC(=O)c1ccc(CSc2nc(C)nc3c2c(=O)n(C)c(=O)n3C)o1	14.7%
O=C(CN1CCCCC1)Nc1ccc(S(=O)(=O)N2CCCCCC2)cc1	-35.5%
CC[n+]1c(/C=C/c2ccc(OC(C)=O)c(OC)c2)ccc2ccccc21.[I-]	-4.85%
O=C(CO/N=C/c1ccc(OC(F)F)cc1)NC1CCCC1	-49%
O=C1SCCC1NC(=O)C(c1ccccc1)c1ccccc1 (centres unmarked)	3.15%
CC(C)NC(=O)C1(O)c2ccccc2NC(=O)N1c1ccc(Cl)c(Cl)c1 (centres unmarked)	9.1%
CSc1nsc(SCC(=O)NCc2ccc(C)cc2)n1	10.1%
CCc1ccc(NC(=O)Nc2ccc3c(c2)N(C)C(=O)CS3)cc1	7.64%
Clc1ccc2c(c1)C(N1CCNCC1)Cc1ccccc1S2.O=C(O)/C=C\C(=O)O (centres unmarked)	-54.3%
Cc1cc(C)nc(NC(=O)CSc2nc3ccccc3s2)n1	2.88%
